Where “and” joins values, the source holds several entries; their conditions need not be identical. Equal values may be shown once. About 79,000 compounds went through this panel and 15% of them were active in at least one assay; those are over-represented in the sample as a whole. Calls of active or inactive are those of the source. Rule as the data show it: active = growth inhibition above about 70%; inactive = the rest.
Assay: NCI Yeast Anticancer Drug Screen. Data for the rad50 strain (AID 155);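 also: 0% = growth of vehicle-only cultures of the same strain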
Conditions: S. cerevisiae rad50 strain growth inhibition, hits give high values; at 50.0 µM unless noted
Outline: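 Genetically altered yeast (DNA repair pathway); compound treatment; growth inhibition vs vehicle ctrl.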
In the case of `C/C(=N\NS(=O)(=O)c1c(C)cc(C)cc1C)c1ccc[n+]([O-])n1`, the growth inhibition is reported as 3.95% (inactive). With `Nc1cc([N+](=O)[O-])ccc1C(=O)O` the growth inhibition was 15.2% (inactive). For `FC(F)(F)c1ccc2nc(NCc3ccccc3)c(-c3ccccc3)nc2c1`, the growth inhibition was 3.85% (inactive). For `Nc1ccc(C(=O)O)cc1N`, the growth inhibition was 17.5% (inactive). With `O=C(O)[C@H](Cc1ccccc1)N1C(=O)N[C@@H](Cc2ccccc2)C1=O` the growth inhibition was -21.6% (inactive). With `COC(=O)CC1C(C)(C)C(=O)C2CC3=C4CC(=O)OC(c5ccoc5)C4(C)CCC3C1(C)C2=O` (stereo not drawn) the growth inhibition was 1.3% (inactive). With `Cn1c2c(c(=O)c3cc(O)ccc31)CC(O)C(C)(C)O2` (stereo not drawn) the growth inhibition was -8.9% (inactive). With `CC(C)N1C(=O)c2cccc(Cl)c2C1=O` (tested in a mixture with another compound) the growth inhibition was 10.8% (inactive). With `CN1C(C)(C)CC(=O)C(Br)C1(C)C` (stereo not drawn) the growth inhibition was -37.8% (inactive). For `C#CC(O)C1OC(C)(C)OC1C1COC(C)(C)O1` (stereo not drawn), the growth inhibition was 4.15% (inactive). For `CC(C)(C)c1cc(-n2nc3ccccc3[n+]2[O-])c(O)c(C(C)(C)C)c1`, the growth inhibition was 4.35% (inactive). With `COc1cccc(/C=C/C(C)=N/NC(N)=O)c1` the growth inhibition was 6.5% (inactive). In the case of `Brc1ccc2c(ccc3c2nnc2ncnn23)c1`, the growth inhibition is reported as 42.5% (inactive). In the case of `COc1ccc(OC)c2[nH]c(Sc3c([N+](=O)[O-])ncn3C)nc12`, the growth inhibition is reported as -5.95% (inactive). In the case of `COc1cc(OC)c(/C=N/N=C(\N)NO)c(OC)c1`, the growth inhibition is reported as -8.95% (inactive). In the case of `COC1=NS(=O)(=O)C2CCCCCCC2O1` (stereo not drawn), the growth inhibition is reported as 11.1% (inactive). In the case of `COc1ccc(/C=N/N=C(/C(=O)c2ccc(OC)cc2)c2ccc(OC)cc2)cc1`, the growth inhibition is reported as 32.6% (inactive). In the case of `CN(C)c1ccc(N)c(N)c1`, the growth inhibition is reported as -13.5% (inactive). In the case of `Nc1ccc(OCc2ccccc2)cc1[N+](=O)[O-]`, the growth inhibition is reported as 6.4% (inactive). In the case of `CC(C)(C)c1ccncc1`, the growth inhibition is reported as 8.45% (inactive). In the case of `CC1(C)CSCC(C)(C)C(=N/N)/C1=N\N`, the growth inhibition is reported as 6.95% (inactive). With `CC(=O)OC(C)COc1ccccc1` (stereo not drawn) the growth inhibition was 23.1% (inactive) and 5.6% (inactive). In the case of `CN(C(=O)Cc1ccccc1)n1cn[n+](CC(=O)OC(C)(C)C)c1`, the growth inhibition is reported as -3.65% (inactive). In the case of `C#CCOC(=O)Nc1ccccc1`, the growth inhibition is reported as 21.6% (inactive) and 1.85% (inactive). In the case of `CCc1cc(C)cc(O)c1`, the growth inhibition is reported as -42.9% (inactive) and 38% (inactive). For `CCc1ccc(NS(=O)(=O)c2ccccc2[N+](=O)[O-])cc1`, the growth inhibition was 31.9% (inactive). With `CC(C)OC(=O)Nc1cccc(Cl)c1F` the growth inhibition was 15.9% (inactive). For `CC(Oc1ccccc1)C(=O)NC(=S)Nc1cccc2ccccc12` (stereo not drawn), the growth inhibition was -10.2% (inactive). With `O=c1[nH]cnc2c1ncn2C1CCCO1` (stereo not drawn) the growth inhibition was -14.2% (inactive). For `N#CC1CSCC1=O` (stereo not drawn), the growth inhibition was -6.5% (inactive). For `Cc1ccc(S(=O)(=O)CC(=O)NC(C)C)cc1`, the growth inhibition was -3.9% (inactive). With `Cc1c(Cl)cccc1NC(=O)C(=O)c1c(O)c2ccc(O)cc2oc1=O` the growth inhibition was 4.8% (inactive). For `Nc1c(Cl)ncnc1NCc1ccco1`, the growth inhibition was 5.25% (inactive). With `CC(=O)c1cccc(NC(=O)CCCCCCCCC(=O)Nc2cccc(C(C)=O)c2)c1` the growth inhibition was -5.7% (inactive). In the case of `CCOC(=O)O/C(C)=C\c1ccc(Cl)cc1`, the growth inhibition is reported as 2.45% (inactive). For `CC(=O)C[n+]1cccc(Br)c1`, the growth inhibition was -6.7% (inactive). In the case of `Cc1cc2nc3c(=O)[nH]c(=O)nc-3n(C/C=N/NC(N)=S)c2cc1C`, the growth inhibition is reported as 5.75% (inactive). With `O=C(CCCN1CCC2(CC1)CC(=O)N(N1CCOCC1)C2=O)c1ccc(F)cc1` the growth inhibition was -4.65% (inactive). For `O=C(/C=C/c1ccccc1)CSc1ncn[nH]1`, the growth inhibition was 10.1% (inactive).

Assay: NCI Yeast Anticancer Drug Screen. Data for the mec2-1 strain (AID 157)
Conditions: S. cerevisiae mec2-1 strain, hits give high values; at 50.0 µM unless noted
Outline: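 Yeast mec2-1 mutant treated with compound. Readout: growth inhibition vs vehicle controls.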
In the case of `C/C(=N\NS(=O)(=O)c1c(C)cc(C)cc1C)c1ccc[n+]([O-])n1`, the growth inhibition is reported as 0.2% (inactive). In the case of `Nc1cc([N+](=O)[O-])ccc1C(=O)O`, the growth inhibition is reported as 0.05% (inactive). With `FC(F)(F)c1ccc2nc(NCc3ccccc3)c(-c3ccccc3)nc2c1` the growth inhibition was 15.6% (inactive). With `Nc1ccc(C(=O)O)cc1N` the growth inhibition was 46.6% (inactive). With `O=C(O)[C@H](Cc1ccccc1)N1C(=O)N[C@@H](Cc2ccccc2)C1=O` the growth inhibition was -1.7% (inactive). In the case of `COC(=O)CC1C(C)(C)C(=O)C2CC3=C4CC(=O)OC(c5ccoc5)C4(C)CCC3C1(C)C2=O` (stereo not drawn), the growth inhibition is reported as 2.4% (inactive). In the case of `Cn1c2c(c(=O)c3cc(O)ccc31)CC(O)C(C)(C)O2` (stereo not drawn), the growth inhibition is reported as -10.8% (inactive). For `CC(C)N1C(=O)c2cccc(Cl)c2C1=O` (tested in a mixture with another compound), the growth inhibition was 4.1% (inactive). With `CN1C(C)(C)CC(=O)C(Br)C1(C)C` (stereo not drawn) the growth inhibition was -45% (inactive). For `C#CC(O)C1OC(C)(C)OC1C1COC(C)(C)O1` (stereo not drawn), the growth inhibition was 6.5% (inactive). With `CC(C)(C)c1cc(-n2nc3ccccc3[n+]2[O-])c(O)c(C(C)(C)C)c1` the growth inhibition was 12.8% (inactive). In the case of `COc1cccc(/C=C/C(C)=N/NC(N)=O)c1`, the growth inhibition is reported as 0.25% (inactive). For `Brc1ccc2c(ccc3c2nnc2ncnn23)c1`, the growth inhibition was 22.4% (inactive). In the case of `COc1ccc(OC)c2[nH]c(Sc3c([N+](=O)[O-])ncn3C)nc12`, the growth inhibition is reported as -13.9% (inactive). In the case of `COc1cc(OC)c(/C=N/N=C(\N)NO)c(OC)c1`, the growth inhibition is reported as 12.2% (inactive). For `COC1=NS(=O)(=O)C2CCCCCCC2O1` (stereo not drawn), the growth inhibition was -2.85% (inactive). In the case of `COc1ccc(/C=N/N=C(/C(=O)c2ccc(OC)cc2)c2ccc(OC)cc2)cc1`, the growth inhibition is reported as 0.3% (inactive). In the case of `CN(C)c1ccc(N)c(N)c1`, the growth inhibition is reported as -34.8% (inactive). In the case of `Nc1ccc(OCc2ccccc2)cc1[N+](=O)[O-]`, the growth inhibition is reported as -30.8% (inactive). In the case of `CC(C)(C)c1ccncc1`, the growth inhibition is reported as 16.1% (inactive). With `CC1(C)CSCC(C)(C)C(=N/N)/C1=N\N` the growth inhibition was 22.7% (inactive). In the case of `CC(=O)OC(C)COc1ccccc1` (stereo not drawn), the growth inhibition is reported as 1.55% (inactive) and -10.3% (inactive). With `CN(C(=O)Cc1ccccc1)n1cn[n+](CC(=O)OC(C)(C)C)c1` the growth inhibition was -13.6% (inactive). With `C#CCOC(=O)Nc1ccccc1` the growth inhibition was 12.7% (inactive) and -1.2% (inactive). With `CCc1cc(C)cc(O)c1` the growth inhibition was -40% (inactive) and 4.6% (inactive). With `CCc1ccc(NS(=O)(=O)c2ccccc2[N+](=O)[O-])cc1` the growth inhibition was 42.6% (inactive). In the case of `CC(C)OC(=O)Nc1cccc(Cl)c1F`, the growth inhibition is reported as -10.8% (inactive). For `CC(Oc1ccccc1)C(=O)NC(=S)Nc1cccc2ccccc12` (stereo not drawn), the growth inhibition was -3.5% (inactive). In the case of `O=c1[nH]cnc2c1ncn2C1CCCO1` (stereo not drawn), the growth inhibition is reported as -3.3% (inactive). In the case of `N#CC1CSCC1=O` (stereo not drawn), the growth inhibition is reported as -8.8% (inactive). For `Cc1ccc(S(=O)(=O)CC(=O)NC(C)C)cc1`, the growth inhibition was -17% (inactive). With `Cc1c(Cl)cccc1NC(=O)C(=O)c1c(O)c2ccc(O)cc2oc1=O` the growth inhibition was 1.25% (inactive). In the case of `Nc1c(Cl)ncnc1NCc1ccco1`, the growth inhibition is reported as -4.2% (inactive). In the case of `CC(=O)c1cccc(NC(=O)CCCCCCCCC(=O)Nc2cccc(C(C)=O)c2)c1`, the growth inhibition is reported as -0.7% (inactive). For `CCOC(=O)O/C(C)=C\c1ccc(Cl)cc1`, the growth inhibition was -2.65% (inactive). For `CC(=O)C[n+]1cccc(Br)c1`, the growth inhibition was 8.7% (inactive). In the case of `Cc1cc2nc3c(=O)[nH]c(=O)nc-3n(C/C=N/NC(N)=S)c2cc1C`, the growth inhibition is reported as -7.65% (inactive). With `O=C(CCCN1CCC2(CC1)CC(=O)N(N1CCOCC1)C2=O)c1ccc(F)cc1` the growth inhibition was 6.1% (inactive). With `O=C(/C=C/c1ccccc1)CSc1ncn[nH]1` the growth inhibition was 5.4% (inactive).

— PubChem BioAssay (NCI)
